# Assays:
# Test in all cases: PBM binding z-score (relative to random genomic background probes); higher = stronger binding; sequences stand for … in GC…GCGATTGACAGCGTAGAATGAAGG
# [1] = tested on: FXR:RXRa (NR concentration 270 nM, RXRa partner concentration 90 nM)
# Outline: (§1)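 Binding buffer was PBS pH 7.4 with 2% milk, 0.02% Triton X-100, 1 mM DTT, 0.2 mg/mL BSA and 0.4 mg/ml salmon testes DNA. In it, ligand-free nuclear receptor dimers were incubated 1 h on custom Agilent 4×180K protein-binding microarrays carrying double-stranded probes. Antibodies against each partner (one per run) detected binding, and z-scores were calculated against random background probes after regression normalization of scanned fluorescence.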
# [2] = tested on: LXRa:RXRa (NR concentration 270 nM, RXRa partner concentration 90 nM)
# Outline: as §1
# [3] = tested on: LXRa homodimer (NR concentration 270 nM)
# Outline: as §1
# [4] = tested on: LXRb:RXRa (NR concentration 270 nM, RXRa partner concentration 90 nM)
# Outline: as §1
# [5] = tested on: LXRb homodimer (NR concentration 270 nM)
# Outline: as §1
# [6] = tested on: PPARa:RXRa (NR concentration 270 nM, RXRa partner concentration 90 nM)
# Outline: as §1
# [7] = tested on: PPARg:RXRa (NR concentration 180 nM, RXRa partner concentration 90 nM)
# Outline: as §1
# [8] = tested on: PPARg:RXRa 270nM:90nM, anti-RXR (NR concentration 270 nM, RXRa partner concentration 90 nM)
# Outline: as §1
# [9] = tested on: PPARg:RXRa 30nM:10nM, anti-RXR (NR concentration 30 nM, RXRa partner concentration 10 nM)
# Outline: as §1
# [10] = tested on: PPARg:RXRa 90nM:30nM, anti-RXR (NR concentration 90 nM, RXRa partner concentration 30 nM)
# Outline: as §1
# [11] = tested on: PPARg:RXRa DBDmut IVT, anti-RXR (DBD mutation: RXRa K156A/R161A, NR concentration 270 nM, RXRa partner concentration 90 nM)
# Outline: as §1
# [12] = tested on: PPARg:RXRa IVT, anti-PPARg (NR concentration 270 nM, RXRa partner concentration 90 nM)
# Outline: as §1
# [13] = tested on: PPARg DBDmut:RXRa IVT, anti-PPARg (DBD mutation: PPARg1 K132A/R137A, NR concentration 270 nM, RXRa partner concentration 90 nM)
# Outline: as §1
# [14] = tested on: PPARg DBDmut IVT, anti-PPARg (DBD mutation: PPARg1 K132A/R137A, NR concentration 270 nM)
# Outline: as §1
# [15] = tested on: PPARg homodimer (NR concentration 180 nM)
# Outline: as §1
# [16] = tested on: PXR:RXRa (NR concentration 270 nM, RXRa partner concentration 90 nM)
# Outline: as §1
# [17] = tested on: PXR homodimer (NR concentration 270 nM)
# Outline: as §1
# [18] = tested on: RARa:RXR (NR concentration 270 nM, RXRa partner concentration 90 nM)
# Outline: as §1
# [19] = tested on: RARa homodimer (NR concentration 270 nM)
# Outline: as §1
# [20] = tested on: RARb:RXRa (NR concentration 270 nM, RXRa partner concentration 90 nM)
# Outline: as §1
sequence,measurement,setting,value
ATCTCTAGGTAAAAGTTCAGCGAATCCCGAGGAT,PBM binding z-score,[1],1.36
same,PBM binding z-score,[2],1.99
same,PBM binding z-score,[3],1.58
same,PBM binding z-score,[4],1.46
same,PBM binding z-score,[5],0.982
same,PBM binding z-score,[6],4.39
same,PBM binding z-score,[7],8.87
same,PBM binding z-score,[8],8.21
same,PBM binding z-score,[9],8.78
same,PBM binding z-score,[10],9.67
same,PBM binding z-score,[11],2.55
same,PBM binding z-score,[12],4.3
same,PBM binding z-score,[13],1.19
same,PBM binding z-score,[14],1.67
same,PBM binding z-score,[15],2.4
same,PBM binding z-score,[16],2.46
same,PBM binding z-score,[17],1.54
same,PBM binding z-score,[18],2.48
same,PBM binding z-score,[19],0.715
same,PBM binding z-score,[20],2.93
GATACAGGGTCAAGGCCAGAGAACGCGTATTGAT,PBM binding z-score,[1],6.78
same,PBM binding z-score,[2],4.32
same,PBM binding z-score,[3],0.0774
same,PBM binding z-score,[4],3.59
same,PBM binding z-score,[5],-0.239
same,PBM binding z-score,[6],5.57
same,PBM binding z-score,[7],5.91
same,PBM binding z-score,[8],5.64
same,PBM binding z-score,[9],2.25
same,PBM binding z-score,[10],4.54
same,PBM binding z-score,[11],2.63
same,PBM binding z-score,[12],3.9
same,PBM binding z-score,[13],1.58
same,PBM binding z-score,[14],-0.524
same,PBM binding z-score,[15],2.6
same,PBM binding z-score,[16],3.71
same,PBM binding z-score,[17],0.476
same,PBM binding z-score,[18],4.41
same,PBM binding z-score,[19],1.07
same,PBM binding z-score,[20],4.49
TCATATAGGGAAATGCTAGGTGAAAGTCCGATCT,PBM binding z-score,[1],1.31
same,PBM binding z-score,[2],0.732
same,PBM binding z-score,[3],0.053
same,PBM binding z-score,[4],0.609
same,PBM binding z-score,[5],-0.0156
same,PBM binding z-score,[6],0.83
same,PBM binding z-score,[7],0.563
same,PBM binding z-score,[8],2.3
same,PBM binding z-score,[9],3.82
same,PBM binding z-score,[10],2.91
same,PBM binding z-score,[11],2.89
same,PBM binding z-score,[12],1.33
same,PBM binding z-score,[13],1.18
same,PBM binding z-score,[14],0.79
same,PBM binding z-score,[15],0.712
same,PBM binding z-score,[16],0.607
same,PBM binding z-score,[17],0.552
same,PBM binding z-score,[18],0.746
same,PBM binding z-score,[19],0.849
same,PBM binding z-score,[20],0.226
CAAACTAGGTCACAGAGGTGAAAGTCCGTGCGTA,PBM binding z-score,[1],5.7
same,PBM binding z-score,[2],4.38
same,PBM binding z-score,[3],0.932
same,PBM binding z-score,[4],3.33
same,PBM binding z-score,[5],0.56
same,PBM binding z-score,[6],5.82
same,PBM binding z-score,[7],9.16
same,PBM binding z-score,[8],7.57
same,PBM binding z-score,[9],5.73
same,PBM binding z-score,[10],7.6
same,PBM binding z-score,[11],8.61
same,PBM binding z-score,[12],8.94
same,PBM binding z-score,[13],5.86
same,PBM binding z-score,[14],4.85
same,PBM binding z-score,[15],2.36
same,PBM binding z-score,[16],3.51
same,PBM binding z-score,[17],0.909
same,PBM binding z-score,[18],4.08
same,PBM binding z-score,[19],0.879
same,PBM binding z-score,[20],4.42
CTCGAAAGGTCGGTTGAGGAGAGTATACGGATAA,PBM binding z-score,[1],1.93
same,PBM binding z-score,[2],1.38
same,PBM binding z-score,[3],-0.296
same,PBM binding z-score,[4],1.13
same,PBM binding z-score,[5],0.0344
same,PBM binding z-score,[6],2.25
same,PBM binding z-score,[7],0.367
same,PBM binding z-score,[8],1.09
same,PBM binding z-score,[9],0.298
same,PBM binding z-score,[10],0.525
same,PBM binding z-score,[11],-0.459
same,PBM binding z-score,[12],0.102
same,PBM binding z-score,[13],1.01
same,PBM binding z-score,[14],-0.0822
same,PBM binding z-score,[15],0.421
same,PBM binding z-score,[16],1.09
same,PBM binding z-score,[17],0.356
same,PBM binding z-score,[18],2.15
same,PBM binding z-score,[19],-0.00538
same,PBM binding z-score,[20],2.87
TCATATAGGTAATACAGGTGGAAGTCGGCATCTA,PBM binding z-score,[1],1.45
same,PBM binding z-score,[2],1.49
same,PBM binding z-score,[3],0.307
same,PBM binding z-score,[4],0.555
same,PBM binding z-score,[5],0.553
same,PBM binding z-score,[6],1.31
same,PBM binding z-score,[7],1.07
same,PBM binding z-score,[8],2.33
same,PBM binding z-score,[9],3.98
same,PBM binding z-score,[10],3.14
same,PBM binding z-score,[11],4.03
same,PBM binding z-score,[12],2.31
same,PBM binding z-score,[13],1.36
same,PBM binding z-score,[14],0.905
same,PBM binding z-score,[15],0.801
same,PBM binding z-score,[16],0.571
same,PBM binding z-score,[17],0.602
same,PBM binding z-score,[18],0.763
same,PBM binding z-score,[19],1.5
same,PBM binding z-score,[20],0.515
CCTACTGGGCCAAAAAGGTCATTGACGCCGATAA,PBM binding z-score,[1],3.87
same,PBM binding z-score,[2],4.62
same,PBM binding z-score,[3],2.87
same,PBM binding z-score,[4],4.33
same,PBM binding z-score,[5],0.108
same,PBM binding z-score,[6],4.61
same,PBM binding z-score,[7],3.21
same,PBM binding z-score,[8],4.25
same,PBM binding z-score,[9],1.8
same,PBM binding z-score,[10],3.54
same,PBM binding z-score,[11],3.85
same,PBM binding z-score,[12],3.99
same,PBM binding z-score,[13],-0.855
same,PBM binding z-score,[14],-0.422
same,PBM binding z-score,[15],2.91
same,PBM binding z-score,[16],4.65
same,PBM binding z-score,[17],2.1
same,PBM binding z-score,[18],5.01
same,PBM binding z-score,[19],1.28
same,PBM binding z-score,[20],3.72

# Reference: the supplement of paper PMC6555819
